# PubChem BioAssay (NCATS)
# Results filed as inconclusive are left out. Entries that show only a call come without a potency. Calls of active or inactive are those of the source. The call rests on the fitted dose curve; in most records, active means well fitted curve in the direction sought with a large enough effect; inconclusive means small, poorly fitted or top-dose-only effect, or another doubt; inactive means no such curve, though single readings can be large; an effect the other way counts as inactive or inconclusive.
# What was measured:
# [1] = target: Rap guanine nucleotide exchange factor 3 (Homo sapiens) (UniProt O95398); test: Confirmatory qHTS for antagonist of cAMP-regulated guanine nucleotide exchange factor 3 (EPAC1) (AID 1645880); further: nearly all actives have a fitted effect of over 55% in size; further: potency means the concentration at half of the fitted maximal effect
# In short: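 Nucleotide exchange uses 100 nM EPAC1, 250 nM RAP1B-BODIPY-GDP and 50 uM GDP, with compounds in a concentration-titration series. After 5 min at room temperature, fluorescence (480 nm ex/540 nm em) is read every 5 min for 30 min. Data are normalized to control ATA and DMSO.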
# [2] = target: Rap guanine nucleotide exchange factor 3 (Homo sapiens) (UniProt O95398); test: Confirmatory qHTS for agonist of cAMP-regulated guanine nucleotide exchange factor 3 (EPAC1) (AID 1645881); further: nearly all actives have a fitted effect of over 75% in size; further: potency means the concentration at half of the fitted maximal effect;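 on activation: EPAC1 catalysed release of BODIPY-GDP from Rap1B seen as fluorescence loss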
# [3] = target: Rap guanine nucleotide exchange factor 4 (Homo sapiens) (UniProt Q8WZA2); test: Confirmatory qHTS for agonist of cAMP-regulated guanine nucleotide exchange factor 4 (EPAC2) (AID 1645884);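 further: nucleotide exchange releases bodipy-GDP from Rap1 and this lowers its fluorescence; nearly all actives have a fitted effect of over 65% in size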; further: potency means the concentration at half of the fitted maximal effect
# [4] = target: Rap guanine nucleotide exchange factor 4 (Homo sapiens) (UniProt Q8WZA2); test: Confirmatory qHTS for antagonist of cAMP-regulated guanine nucleotide exchange factor 4 (EPAC2) (AID 1645885); further: nearly all actives have a fitted effect of over 25% in size; further: potency means the concentration at half of the fitted maximal effect
# [5] = target: Rap guanine nucleotide exchange factor 3 (Homo sapiens) (UniProt O95398); test: Counterscreen qHTS for antagonist of cAMP-regulated guanine nucleotide exchange factor 3 (EPAC1) (AID 1645888);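 further: fluorescence loss as bound BODIPY-GDP is released from Rap1B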
# In short: (§1)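 Rap1B-BODIPY-GDP 250 nM + GDP 50 uM; cpds 7-pt, final 9.74 nM–152 uM (activator mode) or from 7.32 nM upwards (inhibitor mode); RT; FI 480/540 nm at 5 and 30 min, then ± cAMP, reread.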
# [6] = target: Rap guanine nucleotide exchange factor 3 (Homo sapiens) (UniProt O95398); test: Counterscreen qHTS for agonist of cAMP-regulated guanine nucleotide exchange factor 3 (EPAC1) (AID 1645889); further: nearly all actives have a fitted effect of over 40% in size; further: potency means the concentration at half of the fitted maximal effect
# In short: as §1
# Chain of Rap guanine nucleotide exchange factor 4 (Homo sapiens) (Q8WZA2 whole entry, looked up): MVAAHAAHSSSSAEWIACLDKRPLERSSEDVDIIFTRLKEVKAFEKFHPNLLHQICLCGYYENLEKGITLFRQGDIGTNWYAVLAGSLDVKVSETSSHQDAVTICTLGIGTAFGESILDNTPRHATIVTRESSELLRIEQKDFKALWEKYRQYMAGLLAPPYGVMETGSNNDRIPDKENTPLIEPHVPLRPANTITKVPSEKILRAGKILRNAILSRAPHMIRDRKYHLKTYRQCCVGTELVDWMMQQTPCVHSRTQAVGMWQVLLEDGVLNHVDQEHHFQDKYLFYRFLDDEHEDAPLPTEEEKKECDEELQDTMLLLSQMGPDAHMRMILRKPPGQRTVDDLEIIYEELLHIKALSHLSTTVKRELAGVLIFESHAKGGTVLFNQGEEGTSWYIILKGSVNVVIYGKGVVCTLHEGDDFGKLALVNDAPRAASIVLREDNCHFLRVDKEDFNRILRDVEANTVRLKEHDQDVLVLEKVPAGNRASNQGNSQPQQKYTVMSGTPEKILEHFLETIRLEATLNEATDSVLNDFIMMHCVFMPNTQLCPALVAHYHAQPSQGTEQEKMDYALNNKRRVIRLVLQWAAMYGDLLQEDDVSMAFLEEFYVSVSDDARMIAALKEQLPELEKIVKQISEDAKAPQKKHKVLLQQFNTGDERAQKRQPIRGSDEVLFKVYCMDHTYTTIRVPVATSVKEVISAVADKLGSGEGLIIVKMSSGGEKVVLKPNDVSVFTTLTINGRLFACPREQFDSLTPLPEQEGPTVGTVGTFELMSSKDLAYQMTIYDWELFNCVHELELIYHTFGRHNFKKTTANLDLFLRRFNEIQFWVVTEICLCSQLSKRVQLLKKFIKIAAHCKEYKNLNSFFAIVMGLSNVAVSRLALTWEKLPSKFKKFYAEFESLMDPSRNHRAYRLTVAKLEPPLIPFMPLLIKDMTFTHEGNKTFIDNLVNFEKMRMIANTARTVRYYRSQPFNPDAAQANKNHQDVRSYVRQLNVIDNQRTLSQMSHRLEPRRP
# Chain of Rap guanine nucleotide exchange factor 3 (Homo sapiens) (O95398 whole entry, looked up): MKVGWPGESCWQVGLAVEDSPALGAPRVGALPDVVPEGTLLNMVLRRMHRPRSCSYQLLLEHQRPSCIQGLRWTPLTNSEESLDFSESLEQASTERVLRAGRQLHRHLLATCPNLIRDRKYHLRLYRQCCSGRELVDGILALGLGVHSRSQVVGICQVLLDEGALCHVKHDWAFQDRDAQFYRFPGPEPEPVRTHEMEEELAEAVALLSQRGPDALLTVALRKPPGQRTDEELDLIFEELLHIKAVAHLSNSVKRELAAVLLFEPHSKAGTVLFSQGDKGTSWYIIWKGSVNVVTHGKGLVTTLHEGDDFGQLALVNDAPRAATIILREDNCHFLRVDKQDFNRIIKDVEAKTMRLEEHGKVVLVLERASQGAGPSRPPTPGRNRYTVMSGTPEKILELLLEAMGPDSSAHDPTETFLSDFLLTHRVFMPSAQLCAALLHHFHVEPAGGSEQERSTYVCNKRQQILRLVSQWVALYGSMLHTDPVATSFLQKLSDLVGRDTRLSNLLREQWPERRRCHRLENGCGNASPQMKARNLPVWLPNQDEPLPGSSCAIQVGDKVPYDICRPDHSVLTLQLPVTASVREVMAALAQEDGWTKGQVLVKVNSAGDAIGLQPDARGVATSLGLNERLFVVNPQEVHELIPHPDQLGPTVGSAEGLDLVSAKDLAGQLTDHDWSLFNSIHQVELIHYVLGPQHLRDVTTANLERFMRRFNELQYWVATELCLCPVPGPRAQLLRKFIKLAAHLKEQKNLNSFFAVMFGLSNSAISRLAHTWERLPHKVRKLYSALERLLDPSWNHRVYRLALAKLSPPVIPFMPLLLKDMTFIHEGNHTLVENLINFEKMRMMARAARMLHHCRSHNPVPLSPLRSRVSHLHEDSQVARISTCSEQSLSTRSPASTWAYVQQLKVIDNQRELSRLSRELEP
SMILES,Potency [1],Potency [2],Potency [3],Potency [4],Potency [5],Potency [6],activation [3],"activity change, negative = inhibition [5]",activation [6]
Cc1ccc2c(c1)c(/C=C/c1cc[n+](C)cc1)c(C)n2C,inactive,100 µM (active),100 µM (active),inactive,inactive,8.91 µM (active),–,–,–
C=CCCCN(Cc1ccccc1)S(=O)(=O)c1ccccc1Br,inactive,inactive,–,inactive,–,–,"1.87% [at 17.1 µM, percent relative to cAMP agonist control] (inactive)",-1.46% [at 30.8 µM] (inactive),12.4% [at 30.8 µM] (inactive)
COc1cccc(-c2ccc(C#N)c(OC(=O)c3ccc(Cl)cc3)n2)c1,inactive,inactive,–,inactive,–,–,"0.578% [at 17.1 µM, percent relative to cAMP agonist control] (inactive)",-4.63% [at 30.8 µM] (inactive),3.51% [at 30.8 µM] (inactive)
Cc1sc(N)c(C(=O)c2ccccc2Cl)c1C,inactive,inactive,inactive,19 µM (active),inactive,inactive,–,–,–
CCN(CC)c1nc(C#N)cc(-c2ccc(OC)cc2)n1,inactive,inactive,inactive,inactive,inactive,inactive,–,–,–
COc1cc2c(cc1OC)C(c1ccccc1Cl)N(C)CC2 (stereo unspecified),inactive,inactive,–,inactive,–,–,"2.32% [at 17.1 µM, percent relative to cAMP agonist control] (inactive)",3.04% [at 30.8 µM] (inactive),9.1% [at 30.8 µM] (inactive)
O=C(O)CCN1C(=O)/C(=C\c2cccc(Oc3ccccc3)c2)SC1=S,26.9 µM (active),inactive,inactive,21.3 µM (active),inactive,inactive,–,–,–
CCCCNC(=O)NC12CC3CC(CC(C3)C1)C2,inactive,inactive,inactive,inactive,inactive,inactive,–,–,–
COc1ccccc1CCc1nnc(CCC(=O)N(C)Cc2cccc3ncccc23)o1,inactive,inactive,inactive,inactive,inactive,inactive,–,–,–
COc1cc(/C=C2\SC(=S)N(C(C(=O)O)c3ccccc3)C2=O)ccc1O (stereo unspecified),47.8 µM (active),inactive,inactive,42.6 µM (active),inactive,inactive,–,–,–
CCc1nc2c(OCc3ccc(C#N)cc3)cccn2c1N(C)C(=O)c1ccc(C)cc1,inactive,inactive,inactive,19 µM (active),inactive,inactive,–,–,–
CC(C)(C)C(=O)Nc1ccc2nc(SCC(=O)N3CCc4ccccc43)sc2c1,inactive,inactive,inactive,inactive,inactive,inactive,–,–,–
Cc1cc(N=Nc2ccccc2C(=O)O)c(C)c(C)c1O,39.8 µM (active),inactive,–,inactive,–,–,"-13.7% [at 17.1 µM, percent relative to cAMP agonist control] (inactive)",-28.9% [at 30.8 µM] (inactive),4.71% [at 30.8 µM] (inactive)
O=C(COc1ccc2ccccc2c1)Nc1cccc(C(=O)Nc2ccccc2C(=O)O)c1,33.8 µM (active),inactive,inactive,47.8 µM (active),inactive,inactive,–,–,–
CNC(=O)NC(=O)C(NC1CCCc2ccccc21)c1ccccc1 (stereo unspecified),inactive,inactive,inactive,47.8 µM (active),inactive,inactive,–,–,–
COc1ncc(-c2c(-c3ccccc3OC)sc3ccccc23)cn1,inactive,inactive,–,inactive,–,–,"-3.13% [at 17.1 µM, percent relative to cAMP agonist control] (inactive)",-4.66% [at 30.8 µM] (inactive),15.7% [at 30.8 µM] (inactive)
Cc1cc2ccccn2c1C(=O)c1ccccc1F,inactive,inactive,–,inactive,–,–,"3.67% [at 17.1 µM, percent relative to cAMP agonist control] (inactive)",-3.01% [at 30.8 µM] (inactive),21.5% [at 30.8 µM] (inactive)
CCOCCCn1c(=N)c(C(=O)NC(C)c2ccccc2)cc2c(=O)n3cccc(C)c3nc21 (stereo unspecified),inactive,inactive,inactive,inactive,inactive,inactive,–,–,–

SMILES,Potency [1],Potency [2],Potency [3],Potency [4],Potency [5],Potency [6],activation [3],"activity change, negative = inhibition [5]",activation [6]
COc1ccccc1N1CC(C(=O)Nc2cc(C(F)(F)F)ccc2N2CCCC2)CC1=O (stereo unspecified),inactive,inactive,–,inactive,–,–,"9.01% [at 17.1 µM, percent relative to cAMP agonist control] (inactive)",-8.33% [at 30.8 µM] (inactive),9.96% [at 30.8 µM] (inactive)
O=C(COC(=O)c1c2c(nc3ccccc13)/C(=C/c1ccco1)CC2)NC1CCCC1,30.1 µM (active),inactive,inactive,inactive,inactive,inactive,–,–,–
CC1CC(C)CN(c2nc3c(c(=O)n(C)c(=O)n3C)n2CCSc2ncccn2)C1 (stereo unspecified),inactive,inactive,–,inactive,–,–,"0.98% [at 17.1 µM, percent relative to cAMP agonist control] (inactive)",1.05% [at 30.8 µM] (inactive),6.66% [at 30.8 µM] (inactive)
Cc1ccc(C2(C)NC(=O)N(CC(=O)Nc3ccccc3N3CCCCC3)C2=O)cc1 (stereo unspecified),inactive,inactive,inactive,inactive,inactive,inactive,–,–,–
CN1/C(=C\C=C(/C#N)C(=O)Nc2ccccc2F)C(C)(C)c2ccccc21,inactive,100 µM (active),100 µM (active),inactive,inactive,14.1 µM (active),–,–,–
COc1ccc(CCNC(=O)c2c(C)nn(-c3ccc(F)cc3)c2-n2cccc2)cc1OC,inactive,inactive,inactive,inactive,inactive,inactive,–,–,–
Cc1[nH]c(C)c2c(=O)n(Cc3ccc(Cl)cc3)ncc12,inactive,inactive,inactive,15.1 µM (active),inactive,inactive,–,–,–
Cc1cn([C@H]2C[C@H](O)[C@@H](CCC(=O)NCc3ccc4c(c3)OCO4)O2)c(=O)[nH]c1=O,inactive,inactive,inactive,inactive,inactive,inactive,–,–,–
CCOc1ccccc1NC(=O)COC(=O)c1ccc(S(=O)(=O)N2CCCC2)cc1,inactive,inactive,inactive,inactive,inactive,inactive,–,–,–
N#Cc1c(-c2ccccc2)nc(SCc2cccc(C(F)(F)F)c2)[nH]c1=O,26.9 µM (active),inactive,inactive,75.7 µM (active),inactive,inactive,–,–,–
N#CC(C(=O)NCc1ccco1)c1nc2ccccc2nc1N1CCOCC1 (stereo unspecified),inactive,inactive,–,inactive,–,–,"4.26% [at 17.1 µM, percent relative to cAMP agonist control] (inactive)",-11.6% [at 30.8 µM] (inactive),19.4% [at 30.8 µM] (inactive)
O=C(N/N=C/c1cc(Br)c(O)c(Br)c1)c1cc2c(ccc3ccccc32)o1,39.8 µM (active),inactive,–,inactive,–,–,"-5.24% [at 17.1 µM, percent relative to cAMP agonist control] (inactive)",-6.71% [at 30.8 µM] (inactive),1.28% [at 30.8 µM] (inactive)
O=S1(=O)CCN2C(Cc3ccc(SC(F)F)cc3)=CSC2=N1,inactive,inactive,inactive,inactive,inactive,inactive,–,–,–
CC(OC(=O)CNC(=O)COc1ccccc1)C(=O)N(C)Cc1ccccc1 (stereo unspecified),inactive,inactive,–,inactive,–,–,"1.04% [at 17.1 µM, percent relative to cAMP agonist control] (inactive)",-17.7% [at 30.8 µM] (inactive),-1.24% [at 30.8 µM] (inactive)
Cc1csc(SCC(=O)NC23CC4CC(CC(C4)C2)C3)n1,inactive,inactive,–,inactive,–,–,"1.39% [at 17.1 µM, percent relative to cAMP agonist control] (inactive)",-23.6% [at 30.8 µM] (inactive),22.6% [at 30.8 µM] (inactive)
CC(C)c1ccc(N(C(=O)c2csnn2)C(C(=O)NC(C)(C)C)c2cccnc2)cc1 (stereo unspecified),inactive,inactive,inactive,inactive,inactive,inactive,–,–,–
Cn1cc([C@]2(O)C(=O)Nc3ccc(F)cc32)c2ccccc21,inactive,inactive,–,inactive,–,–,"-4.66% [at 17.1 µM, percent relative to cAMP agonist control] (inactive)",-17.1% [at 30.8 µM] (inactive),12.7% [at 30.8 µM] (inactive)
CC(C)N(Cc1cn(C)nc1-c1cccc(Cl)c1)Cc1nccn1C,inactive,inactive,–,inactive,–,–,"1.24% [at 17.1 µM, percent relative to cAMP agonist control] (inactive)",-5.68% [at 30.8 µM] (inactive),15% [at 30.8 µM] (inactive)
